Data as given in PubChem BioAssay AID1779 (Sanford-Burnham Center for Chemical Genomics, 2009).
The campaign covered roughly 290,000 compounds. About 160 (0.055%) were called active. The full list was thinned out, with actives kept by preference. Unmarked numbers belong to inactive results. Cut-off read from the data, not from the text of the source: active = inhibition above about 50%; inactive = the rest.

These compounds were tested against Tyrosine-protein phosphatase non-receptor type 22 (Homo sapiens) (UniProt Q9Y2R2) (assay: inhibitors of LYP phosphatase, biochemical, fluorescence intensity, uHTS (AID 1779;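 note: plate controls were vehicle with enzyme for no effect and no enzyme for full effect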)). Conditions: recombinant LYP phosphatase, at 11.5 µM, active compounds read high.
Sequence of Tyrosine-protein phosphatase non-receptor type 22 (Homo sapiens) (Q9Y2R2 whole entry, looked up): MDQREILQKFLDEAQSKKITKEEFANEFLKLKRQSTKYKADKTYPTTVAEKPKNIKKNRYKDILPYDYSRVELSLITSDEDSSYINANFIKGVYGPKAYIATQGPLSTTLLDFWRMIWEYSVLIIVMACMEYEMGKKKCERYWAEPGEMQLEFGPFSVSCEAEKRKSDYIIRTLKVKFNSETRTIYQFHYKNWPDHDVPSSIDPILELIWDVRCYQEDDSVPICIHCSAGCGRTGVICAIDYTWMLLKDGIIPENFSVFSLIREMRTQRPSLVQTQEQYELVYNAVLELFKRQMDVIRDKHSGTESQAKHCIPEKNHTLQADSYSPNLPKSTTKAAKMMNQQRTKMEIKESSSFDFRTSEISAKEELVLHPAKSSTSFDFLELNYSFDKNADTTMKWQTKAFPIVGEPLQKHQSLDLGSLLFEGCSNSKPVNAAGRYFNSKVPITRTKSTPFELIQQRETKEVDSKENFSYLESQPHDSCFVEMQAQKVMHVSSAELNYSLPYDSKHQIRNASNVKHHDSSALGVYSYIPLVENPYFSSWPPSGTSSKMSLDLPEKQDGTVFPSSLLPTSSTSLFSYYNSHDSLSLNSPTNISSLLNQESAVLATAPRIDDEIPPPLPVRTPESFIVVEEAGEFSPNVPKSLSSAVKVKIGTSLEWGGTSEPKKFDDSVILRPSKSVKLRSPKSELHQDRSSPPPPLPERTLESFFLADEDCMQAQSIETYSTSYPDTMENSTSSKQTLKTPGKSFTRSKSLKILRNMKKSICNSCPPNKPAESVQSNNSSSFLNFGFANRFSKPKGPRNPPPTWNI

Row | SMILES | inhibition
1 | O=C(O)c1ccc(-n2c(=O)c3ccccc3c3ccccc3c2=O)cc1 | -4%
2 | NC(=O)Nc1ccc(C(=O)OCC(=O)Nc2cccc(S(=O)(=O)NC3=NCCCCC3)c2)cc1 | -1.2%
3 | C=CCN(CC=C)C(=S)NC(=O)/C=C/c1ccc(OC)cc1 | 8.3%
4 | O=C(COc1ccccc1F)Nc1cc(S(=O)(=O)N2CCOCC2)ccc1N1CCOCC1 | -1.3%
5 | CC(=O)N(CC(=O)O)c1ccccc1 | -0.7%
6 | CC(=O)OCC(=O)[C@@]1(O)CC[C@H]2[C@@H]3CCC4=CC(=O)C=C[C@]4(C)[C@H]3C(=O)C[C@@]21C | -4.3%
7 | CCC(C)NCCOCCOc1ccc(Cl)c(C)c1C (centres undefined) | 76.9% (active)
8 | COc1ccc(OC(C)C(=O)N2CCOCC2)cc1 (centres undefined) | -9.8%
9 | O=C(c1ccc2c(c1)OCO2)N1CCC2(CC1)Oc1ccc(Cl)cc1C(=O)C21CC(c2ccccc2)=NO1 (centres undefined) | 5.7%
10 | COc1cccc(N(C(=O)c2snc(C(N)=O)c2N)C(C(=O)NCC2CCCO2)c2cccs2)c1 (centres undefined) | -2%
11 | CC(=O)c1ccc(N2C(=O)[C@@H]3C(CCC(N)=O)NC4(C(=O)Nc5c4ccc(Cl)c5C)[C@@H]3C2=O)cc1 (some centres undefined) | -3.9%
12 | CCCNC(=O)c1ccccc1N1CCN(CCCCN2C(=O)C3CCCCN3C2=O)CC1 (centres undefined) | -16.7%
13 | COc1cccc(NS(=O)(=O)c2ccc3c(c2)C2C=CCC2C(c2ccc(C(=O)O)cc2)N3)c1 (centres undefined) | 16.1%
14 | COc1ccc(OCC(=O)Nc2ccccc2OC(F)F)cc1 | -1.4%
15 | C=C(C)Cn1c(SCC(=O)O)nc2c1c(=O)[nH]c(=O)n2C | -3.9%
16 | Cc1ccc(OCC(=O)N/N=C\c2ccco2)c(C)c1 | 51.3% (active)
17 | O=C(CNC(=O)c1ccc(F)cc1)NCc1ccc(Cl)cc1 | -3%
18 | CCOC(=O)c1ccc(-c2ccc3c(=O)c4ccccc4n(C)c3c2)cc1F | -15.2%
19 | N#C/C(=C/c1ccc(OCc2ccc(C(=O)O)cc2)cc1)C(=O)Nc1ccccc1 | -4.6%
20 | Cc1cccc(-n2cc(CN3CCN(C(=O)c4ncn[nH]4)CC3)c(-c3cccc(F)c3)n2)c1 | 56.5% (active)
21 | COc1cccc(C2C(C(=O)c3cc4ccccc4o3)=C(O)C(=O)N2c2cc(C)on2)c1 (centres undefined) | -8%
22 | CC1Sc2ccc(S(=O)(=O)CCC(=O)NC3CCCC(C)C3C)cc2NC1=O (centres undefined) | -6.7%
23 | CCCCc1nc(S(=O)(=O)c2ccc(Cl)cc2)c(N2CCOCC2)o1 | -7.7%
24 | Cc1cc(Cl)ccc1OCC(=O)OCC(=O)Nc1ccc(F)c([N+](=O)[O-])c1 | 62% (active)

Row | SMILES | inhibition
25 | Cc1ccc(-n2c(=O)c3cc4c(=O)n(-c5ccc(C)c(C)c5)c(=O)c4c(C(=O)c4ccc(C(=O)O)cc4)c3c2=O)cc1C | 85.8% (active)
26 | CCN(CC)CCCNC(=O)Cn1ncn2cccc2c1=O | -3.9%
27 | N/C(=N\N=C\c1ccco1)SC1CC(=O)N(c2ccc(C(=O)O)cc2)C1=O (centres undefined) | 1.7%
28 | Cc1cccc(-n2ccc(=O)c(C(=O)Nc3ccc(S(=O)(=O)Nc4onc(C)c4C)cc3)n2)c1 | -7.6%
29 | O=C(Nc1cc(Cl)cc(Cl)c1)C(NCC1CCCO1)c1ccccc1 (centres undefined) | 0%
30 | COC(=O)CCCC1=CC2=C(c3ccccc3)C(=O)C(C)(OC(=O)C3CCCC3)C(=O)C2=CN1CC1CC1 (centres undefined) | -6.7%
31 | CCCc1nc(SCC(=O)c2ccc(OC)cc2)c2c(=O)n(C)c(=O)n(C)c2n1 | 7.4%
32 | Cc1cc2c(c(SCC(=O)NCc3ccc(Cl)cc3)n1)C(=O)OC2 | -1.3%
33 | O=C(N=C1SC2CS(=O)(=O)CC2N1Cc1ccccc1Cl)C1CC1 (centres undefined) | -11.3%
34 | CC(=O)Nc1ccc(SCC(=O)Nc2ccc(Cl)cn2)cc1 | 77.1% (active)
35 | CCSc1nnc(NC(=O)C2CC=CCC2C(=O)O)s1 (centres undefined) | 0.6%
36 | CC1Cc2ccccc2N1C(=O)CCn1c(=O)oc2ccccc21 (centres undefined) | 5.2%
37 | Cc1cc(Cl)ccc1OCc1n[nH]c(=S)n1C1CCCCC1 | 4%
38 | O=C(COc1ccc(/C=N/NC(=O)c2ccc(O)cc2)cc1)Nc1cccc([N+](=O)[O-])c1 | 56.7% (active)
39 | Cc1nnc(C)n1/N=C/c1ccccc1 | -11%
40 | O=C(NC(=S)Nc1ccc(CN2CCOCC2)cc1)c1ccc(-c2ccc(Br)cc2)o1 | -14.4%
41 | Cc1ccnc(NCc2c(O)ccc3ccccc23)c1 | -11.3%
42 | COc1cc(/C=C2/NC(=O)NC2=O)cc(Br)c1OCc1ccc(C(=O)O)cc1 | 26.8%
43 | CSc1nc(-c2ccccc2)nn1C(=O)c1ccco1 | -3%
44 | Fc1ccccc1Cn1nnc2c(NCCc3ccccn3)ncnc21 | -5.2%
45 | Cc1cccc(N2CCN(C(=O)c3ccc(Cl)c(NC4=NC5CS(=O)(=O)CC5S4)c3)CC2C)c1 (centres undefined) | -0.7%
46 | COc1ccc(OCC(=O)N/N=C/c2ccc(OC)c(OC)c2C(=O)O)cc1 | 53.1% (active)
47 | O=C(CCc1c[nH]c2ccccc12)OCc1cccc([N+](=O)[O-])c1 | -6%
48 | Cc1cc2ncc(Cl)nc2cc1C | 59.3% (active)

Row | SMILES | inhibition
49 | O=C(Nc1ccc(Cl)cc1)c1ccc(OC2CSC2)cc1 | 67.9% (active)
50 | O=C(NC(=S)Nc1ccccc1C(=O)O)c1ccc(-c2ccc(Br)cc2)o1 | 1.2%
51 | CCCOc1ccc(CN2CCOCC2)cc1OC | -8%
52 | CCn1cc(C(=O)NCCCN(CC(C)C)CC(C)C)c(=O)c2cc(S(=O)(=O)N(C)C3CCCCC3)ccc21 | -0.6%
53 | CCCCOc1ccc(CN2CCSCC2)cc1 | -4.9%
54 | COC(=O)CNC(=O)c1ccc(C)s1 | -7.8%
55 | CC(OC(=O)c1ccc(NS(=O)(=O)c2ccc3[nH]c(=O)[nH]c3c2)cc1)C(N)=O (centres undefined) | -4.3%
56 | OCCC1CN(Cc2cccn2-c2ncccn2)CCN1C1CCCC1 (centres undefined) | -9.8%
57 | O=C(O)c1cccc(NC(=O)c2ccc3c(c2)C(=O)N(c2cccc([N+](=O)[O-])c2)C3=O)c1 | -2%
58 | CCOC(=O)c1cnc2c(C)c(C)ccc2c1NCCN1CCOCC1 | -7.3%
59 | C[C@]12C=CC(=O)C=C1CC[C@@H]1[C@@H]2C(=O)C[C@@]2(C)[C@H]1CC[C@]2(O)C(=O)CO | -5.9%
60 | Cc1ccc(CN(CC(=O)NC(C)(C)C)C(=O)CNC(=O)c2cccs2)cc1 | -5.3%
61 | Cc1ccc(N2C(=O)c3ccc(C(=O)O)cc3C2=O)cc1C | -1.9%
62 | COc1ccc(C2CC23N=C(c2ccccc2)OC3=O)cc1 (centres undefined) | -2.9%
63 | COc1cc(/C=N/n2c(-c3ccccc3)n[nH]c2=S)cc(OC)c1OC | -1.8%
64 | O=C(CC1C(=O)N(Cc2ccccc2)C(=S)N1CCN1CCOCC1)Nc1ccc(F)cc1 (centres undefined) | 74.9% (active)
65 | Cc1nnc(SCC(=O)NC(=O)Nc2ccc3c(c2)OCCO3)n1N | -13%
66 | CS(=O)(=O)N1CCN(C(=O)c2ccncc2)CC1 | -7.1%
67 | COc1ccc2c(C)cc(N3CCOCC3)nc2c1 | -0.1%
68 | O=C(COC(=O)c1cc(-c2cccs2)nn1-c1ccccc1)Nc1ccc(F)c([N+](=O)[O-])c1 | -7.7%
69 | Cc1ccc(S(=O)(=O)NNC(=O)c2ccoc2C)cc1 | -5.8%
70 | CCOC1(C)OCC(=O)[C@]2(CCC3C4CCC5=CC(=O)C=CC5(C)C4C(=O)CC32C)O1 (some centres undefined) | 55.8% (active)
71 | Nc1ccc(N2CCN(CCCCN3C(=O)C4CCCN4C3=O)CC2)cc1 (centres undefined) | -25%
72 | COc1cccc(CNC(=O)c2csc3c2CCCC3)c1 | -8.1%

Row | SMILES | inhibition
73 | COc1ccc(N2CCN(CCOc3ccc4c(C)cc(=O)oc4c3)CC2)cc1 | 67.7% (active)
74 | CCS(=O)(=O)N1CCN(S(=O)(=O)c2ccc3ccccc3c2)CC1 | -9.2%
75 | CC(=O)Nc1ccc(NC(=O)CSc2ccc(C)cc2)cc1 | -2.7%
76 | CCOc1cc(/C=C(\C#N)C(=O)Nc2cccc(C(=O)O)c2)ccc1OCc1ccccc1Cl | -2.4%
77 | COC(=O)N/N=C(\C)c1ccccc1OC(F)F | -1.7%
78 | Cc1ccc(CNC(=O)CN2CCN(c3ccc(F)cc3)CC2)cc1 | 1.2%
79 | CCCCC(C(=O)OCC)C(N)Cc1ccc(F)cc1 (centres undefined) | 89.5% (active)
80 | CC(C)CCNC(=O)c1ccc2c(Cl)c3c(nc2c1)CCC3 | 85.9% (active)
81 | COc1ccc2[nH]c(C)c(CCNC(=S)Nc3cc(C)ccc3C)c2c1 | 83.2% (active)
82 | Cc1c([N+](=O)[O-])cc(C(=O)NCc2ccc(F)cc2)cc1[N+](=O)[O-] | -4.5%
83 | COc1cc(SC#N)ccc1N=Cc1c(C)[nH]n(-c2ccc(C)cc2C)c1=O | -3.1%
84 | O=c1c(Cc2ccc(F)cc2)c(O)ccn1C1CC1 | -9%
85 | COc1cc(/C=N/NC(=O)c2cc(-c3ccccc3OC(C)C)nc3ccccc23)ccc1O | 4.4%
86 | O=C(CN1C(=O)/C(=C2\SC(=S)N(CCS(=O)(=O)O)C2=O)c2ccccc21)Nc1cccc(Br)c1 | 71% (active)
87 | CC1(NC(=O)CC[N+](C)(C)CCO)CS(=O)(=O)CC1S(=O)(=O)[O-] (centres undefined) | 0.6%
88 | COc1ccc2[nH]c(C)c(CCNC(=S)Nc3ccccc3C)c2c1 | 0.8%
89 | O=C(CNC(=O)c1ccc(Cl)cc1)NCC(F)(F)F | 68.8% (active)
90 | Cc1nn(Cc2cccc(C(=O)NCC(C)C)c2)c(C)c1Br | -3.3%
91 | COC(=O)c1ccc2c(c1)NC(=O)C(N1CCCCC1)S2 (centres undefined) | 1%
92 | CCOC(=O)c1sc2nc3c(SCC(=O)O)cc(C(=O)c4cc(F)ccc4O)cn3c(=O)c2c1C | 5.2%
93 | CC1Cc2ccccc2N1CC(=O)Nc1cccc(S(N)(=O)=O)c1 (centres undefined) | 52.1% (active)
94 | O=S(=O)(/C=C/c1ccccc1)NC1CCCCCCC1 | -7.9%
